From ChEMBL document CHEMBL3988442, “University of Dundee, Small-Polar-MMV Screening Library” (2021)
For part of these data: Potency and affinity values are given separately.

How the values were obtained:
Set-up in all cases: scale not given: direction of the effect not stated beside the values
[1] = molecular target: Protein translocase subunit SecA (Escherichia coli (strain K12)) (UniProt P10408); experiment: Assay to Identify E. coli SecA ATPase Inhibitors; assay type: functional; details: 30 µM
Protein translocase subunit SecA (Escherichia coli (strain K12)), sequence (P10408 whole entry): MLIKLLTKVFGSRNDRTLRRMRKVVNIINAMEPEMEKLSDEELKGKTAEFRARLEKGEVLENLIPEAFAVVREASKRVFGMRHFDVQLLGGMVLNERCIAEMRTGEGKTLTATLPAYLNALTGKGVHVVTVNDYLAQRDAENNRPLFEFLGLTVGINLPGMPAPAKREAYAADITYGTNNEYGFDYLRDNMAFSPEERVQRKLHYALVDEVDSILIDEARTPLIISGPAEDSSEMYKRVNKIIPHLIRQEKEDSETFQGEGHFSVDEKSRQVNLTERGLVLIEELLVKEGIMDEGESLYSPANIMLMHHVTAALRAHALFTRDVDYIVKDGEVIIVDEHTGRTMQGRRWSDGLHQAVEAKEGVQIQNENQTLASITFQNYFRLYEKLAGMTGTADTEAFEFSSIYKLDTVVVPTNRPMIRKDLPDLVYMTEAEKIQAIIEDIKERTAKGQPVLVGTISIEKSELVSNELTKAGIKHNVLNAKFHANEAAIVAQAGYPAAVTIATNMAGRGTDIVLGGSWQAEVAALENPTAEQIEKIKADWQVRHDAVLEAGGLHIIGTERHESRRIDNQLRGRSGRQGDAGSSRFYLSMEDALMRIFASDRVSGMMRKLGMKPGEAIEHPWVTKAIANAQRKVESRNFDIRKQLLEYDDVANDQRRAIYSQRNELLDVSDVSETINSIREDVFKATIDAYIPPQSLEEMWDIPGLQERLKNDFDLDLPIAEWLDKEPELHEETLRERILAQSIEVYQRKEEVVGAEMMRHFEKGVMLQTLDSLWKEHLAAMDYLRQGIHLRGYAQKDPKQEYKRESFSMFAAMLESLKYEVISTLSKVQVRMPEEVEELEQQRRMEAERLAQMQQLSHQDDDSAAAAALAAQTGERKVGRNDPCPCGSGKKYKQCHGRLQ

[2] = molecular target: T1, Ubiquitin-activating enzyme e1, putative (Leishmania donovani (strain BPK282A1)) (UniProt E9BSI1); experiment: Leishmania donovani Ubiquitin Activating Enzyme (LdE1); assay type: functional; details: 30 µM
T1 sequence (whole entry): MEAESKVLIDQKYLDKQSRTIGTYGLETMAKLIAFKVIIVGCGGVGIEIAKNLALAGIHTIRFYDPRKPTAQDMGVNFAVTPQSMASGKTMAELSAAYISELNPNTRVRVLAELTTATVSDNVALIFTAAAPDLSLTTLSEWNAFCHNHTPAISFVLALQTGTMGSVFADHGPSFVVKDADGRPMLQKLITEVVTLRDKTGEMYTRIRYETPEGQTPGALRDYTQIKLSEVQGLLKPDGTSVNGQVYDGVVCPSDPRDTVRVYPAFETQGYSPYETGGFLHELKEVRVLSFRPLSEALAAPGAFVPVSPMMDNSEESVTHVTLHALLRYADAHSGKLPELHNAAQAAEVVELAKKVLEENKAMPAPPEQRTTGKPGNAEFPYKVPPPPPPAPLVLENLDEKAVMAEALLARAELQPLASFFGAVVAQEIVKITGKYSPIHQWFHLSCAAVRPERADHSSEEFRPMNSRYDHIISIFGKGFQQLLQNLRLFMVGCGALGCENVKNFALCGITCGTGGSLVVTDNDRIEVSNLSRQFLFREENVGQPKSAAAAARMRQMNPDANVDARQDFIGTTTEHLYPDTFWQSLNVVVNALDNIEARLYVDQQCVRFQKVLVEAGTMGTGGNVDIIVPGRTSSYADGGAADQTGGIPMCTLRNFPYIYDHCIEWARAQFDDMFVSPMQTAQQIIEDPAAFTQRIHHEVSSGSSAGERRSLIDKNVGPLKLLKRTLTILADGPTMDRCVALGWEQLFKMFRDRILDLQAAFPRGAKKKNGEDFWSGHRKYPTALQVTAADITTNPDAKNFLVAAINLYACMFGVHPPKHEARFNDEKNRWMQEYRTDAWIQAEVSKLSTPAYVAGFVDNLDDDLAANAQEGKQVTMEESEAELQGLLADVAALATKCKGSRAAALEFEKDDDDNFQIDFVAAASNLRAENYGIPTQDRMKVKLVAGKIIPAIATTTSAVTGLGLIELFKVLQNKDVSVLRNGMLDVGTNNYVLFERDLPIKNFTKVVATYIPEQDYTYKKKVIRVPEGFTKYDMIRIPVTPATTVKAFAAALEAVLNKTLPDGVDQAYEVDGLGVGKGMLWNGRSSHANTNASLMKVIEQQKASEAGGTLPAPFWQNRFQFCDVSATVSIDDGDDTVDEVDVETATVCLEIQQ

[3] = molecular target: AMP-activated protein kinase, AMPK (Homo sapiens) (UniProt P54646+O43741+P54619+Q9UGJ0+Q9Y478+Q13131+Q9UGI9); experiment: AMP-dependent Kinase enzyme assay. An in vitro enzyme assay that detects ADP turnover that is directly proportional to AMPK activity. This uses naive AMPK that is activated during the assay with MK-8722; assay type: functional; details: 30 µM
[4] = molecular target: Sialic acid-binding Ig-like lectin 9 (Homo sapiens) (UniProt Q9Y336); experiment: Hs-Siglec9 ALPHAscreen SOP 20170721; details: 10 µM
Sialic acid-binding Ig-like lectin 9 (Homo sapiens), sequence (Q9Y336 whole entry): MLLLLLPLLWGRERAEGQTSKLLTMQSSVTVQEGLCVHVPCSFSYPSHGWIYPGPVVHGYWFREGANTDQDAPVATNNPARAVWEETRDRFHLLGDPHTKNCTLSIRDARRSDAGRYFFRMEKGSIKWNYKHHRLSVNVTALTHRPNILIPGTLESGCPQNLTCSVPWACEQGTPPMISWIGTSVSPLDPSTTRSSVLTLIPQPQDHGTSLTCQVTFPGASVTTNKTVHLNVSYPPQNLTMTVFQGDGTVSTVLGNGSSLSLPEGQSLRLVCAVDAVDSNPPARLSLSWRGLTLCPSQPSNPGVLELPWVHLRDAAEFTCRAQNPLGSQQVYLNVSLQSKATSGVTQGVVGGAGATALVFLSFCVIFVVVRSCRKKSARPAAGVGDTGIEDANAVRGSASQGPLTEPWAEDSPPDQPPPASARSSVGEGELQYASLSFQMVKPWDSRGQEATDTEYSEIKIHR

Trypanosoma cruzi = experiment: Trypanosoma cruzi phosphomannomutase and mannose-1-phosphate guanylyltransferase assay; assay type: functional; details: 10 µM
[5] = molecular target: T2, Arginase-2, mitochondrial (Homo sapiens) (UniProt P78540); experiment: in vitro enzyme assay to detect the production of urea directly proportional to the activity of Arginase II; assay type: functional; details: 33.3 µM; note: in the data most compounds retested in dose-response had high values
T2 sequence (whole entry): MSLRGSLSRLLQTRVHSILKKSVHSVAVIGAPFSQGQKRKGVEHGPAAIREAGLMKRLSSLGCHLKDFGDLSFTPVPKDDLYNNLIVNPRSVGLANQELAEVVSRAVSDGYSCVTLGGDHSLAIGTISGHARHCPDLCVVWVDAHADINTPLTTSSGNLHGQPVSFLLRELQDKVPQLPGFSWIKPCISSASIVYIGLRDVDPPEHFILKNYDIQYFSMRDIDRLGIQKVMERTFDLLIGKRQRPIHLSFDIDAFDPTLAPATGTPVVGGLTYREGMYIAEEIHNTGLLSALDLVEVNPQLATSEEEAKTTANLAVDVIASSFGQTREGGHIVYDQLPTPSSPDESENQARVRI

[6] = molecular target: T3, Proteasome subunit beta (Trypanosoma cruzi) (UniProt O96673); experiment: Trypanosoma cruzi proteasome chymotrypsin-like activity (TcProtChymo) assay.; note: in the data most compounds retested in dose-response had high values; assay type: functional; details: 9.37 µM
T3 sequence (whole entry): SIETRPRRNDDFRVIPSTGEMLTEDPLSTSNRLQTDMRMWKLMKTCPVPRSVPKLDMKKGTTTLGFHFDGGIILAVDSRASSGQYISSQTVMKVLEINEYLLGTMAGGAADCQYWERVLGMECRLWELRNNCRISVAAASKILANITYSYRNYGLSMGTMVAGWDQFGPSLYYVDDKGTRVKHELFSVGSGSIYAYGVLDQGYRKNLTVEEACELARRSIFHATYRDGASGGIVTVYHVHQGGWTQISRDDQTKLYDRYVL

Homo sapiens = species on record: Homo sapiens; experiment: To identify inhibition of the IFN signalling (Jak-Stat) pathway via expression of an eGFP reporter gene under the control of an IFN-stimulated response element (ISRE) containing MxA promoter.; assay type: functional; details: 30 µM
[7] = molecular target: T4, Tyrosyl-tRNA synthetase, putative (Trypanosoma cruzi (strain CL Brener)) (UniProt Q4DSP6); experiment: Trypanosoma cruzi tyrosyl tRNA synthetase (TcYRS) _High Tyrosine SOP; assay type: functional; details: 30 µM; note: in the data most compounds retested in dose-response had high values
T4 sequence (whole entry): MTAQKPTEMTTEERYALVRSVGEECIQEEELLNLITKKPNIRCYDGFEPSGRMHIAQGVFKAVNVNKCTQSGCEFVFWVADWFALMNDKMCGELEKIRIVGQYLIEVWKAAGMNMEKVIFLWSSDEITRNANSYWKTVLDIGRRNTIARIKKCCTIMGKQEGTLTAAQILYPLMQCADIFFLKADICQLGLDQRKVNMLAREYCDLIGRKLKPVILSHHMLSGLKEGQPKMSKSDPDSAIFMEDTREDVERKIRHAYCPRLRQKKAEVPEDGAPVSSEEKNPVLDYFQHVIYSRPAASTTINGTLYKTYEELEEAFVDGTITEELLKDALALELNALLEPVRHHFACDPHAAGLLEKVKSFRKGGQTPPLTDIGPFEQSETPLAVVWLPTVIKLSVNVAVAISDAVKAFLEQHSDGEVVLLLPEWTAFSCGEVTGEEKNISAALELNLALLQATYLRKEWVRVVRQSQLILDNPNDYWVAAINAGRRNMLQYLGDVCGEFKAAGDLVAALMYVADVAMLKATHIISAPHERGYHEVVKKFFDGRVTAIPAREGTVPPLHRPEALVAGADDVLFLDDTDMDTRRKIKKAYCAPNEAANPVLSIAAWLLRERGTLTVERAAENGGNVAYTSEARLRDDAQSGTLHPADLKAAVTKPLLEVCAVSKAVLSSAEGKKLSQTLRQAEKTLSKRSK

[8] = molecular target: T4, Tyrosyl-tRNA synthetase, putative (Trypanosoma cruzi (strain CL Brener)); experiment: Trypanosoma cruzi tyrosyl tRNA synthetase (TcYRS) SOP; assay type: functional; details: 30 µM
[9] = molecular target: Chromo domain-containing protein 1 (Saccharomyces cerevisiae (strain ATCC 204508 / S288c) (Baker's yeast)) (UniProt P32657); experiment: ScCHD-1 Enzyme Inhibition Assay; assay type: functional; details: 30 µM; note: in the data most compounds retested in dose-response had high values
Chromo domain-containing protein 1 (Saccharomyces cerevisiae (strain ATCC 204508 / S288c) (Baker's yeast)), sequence (P32657 whole entry, the tested form may be a part): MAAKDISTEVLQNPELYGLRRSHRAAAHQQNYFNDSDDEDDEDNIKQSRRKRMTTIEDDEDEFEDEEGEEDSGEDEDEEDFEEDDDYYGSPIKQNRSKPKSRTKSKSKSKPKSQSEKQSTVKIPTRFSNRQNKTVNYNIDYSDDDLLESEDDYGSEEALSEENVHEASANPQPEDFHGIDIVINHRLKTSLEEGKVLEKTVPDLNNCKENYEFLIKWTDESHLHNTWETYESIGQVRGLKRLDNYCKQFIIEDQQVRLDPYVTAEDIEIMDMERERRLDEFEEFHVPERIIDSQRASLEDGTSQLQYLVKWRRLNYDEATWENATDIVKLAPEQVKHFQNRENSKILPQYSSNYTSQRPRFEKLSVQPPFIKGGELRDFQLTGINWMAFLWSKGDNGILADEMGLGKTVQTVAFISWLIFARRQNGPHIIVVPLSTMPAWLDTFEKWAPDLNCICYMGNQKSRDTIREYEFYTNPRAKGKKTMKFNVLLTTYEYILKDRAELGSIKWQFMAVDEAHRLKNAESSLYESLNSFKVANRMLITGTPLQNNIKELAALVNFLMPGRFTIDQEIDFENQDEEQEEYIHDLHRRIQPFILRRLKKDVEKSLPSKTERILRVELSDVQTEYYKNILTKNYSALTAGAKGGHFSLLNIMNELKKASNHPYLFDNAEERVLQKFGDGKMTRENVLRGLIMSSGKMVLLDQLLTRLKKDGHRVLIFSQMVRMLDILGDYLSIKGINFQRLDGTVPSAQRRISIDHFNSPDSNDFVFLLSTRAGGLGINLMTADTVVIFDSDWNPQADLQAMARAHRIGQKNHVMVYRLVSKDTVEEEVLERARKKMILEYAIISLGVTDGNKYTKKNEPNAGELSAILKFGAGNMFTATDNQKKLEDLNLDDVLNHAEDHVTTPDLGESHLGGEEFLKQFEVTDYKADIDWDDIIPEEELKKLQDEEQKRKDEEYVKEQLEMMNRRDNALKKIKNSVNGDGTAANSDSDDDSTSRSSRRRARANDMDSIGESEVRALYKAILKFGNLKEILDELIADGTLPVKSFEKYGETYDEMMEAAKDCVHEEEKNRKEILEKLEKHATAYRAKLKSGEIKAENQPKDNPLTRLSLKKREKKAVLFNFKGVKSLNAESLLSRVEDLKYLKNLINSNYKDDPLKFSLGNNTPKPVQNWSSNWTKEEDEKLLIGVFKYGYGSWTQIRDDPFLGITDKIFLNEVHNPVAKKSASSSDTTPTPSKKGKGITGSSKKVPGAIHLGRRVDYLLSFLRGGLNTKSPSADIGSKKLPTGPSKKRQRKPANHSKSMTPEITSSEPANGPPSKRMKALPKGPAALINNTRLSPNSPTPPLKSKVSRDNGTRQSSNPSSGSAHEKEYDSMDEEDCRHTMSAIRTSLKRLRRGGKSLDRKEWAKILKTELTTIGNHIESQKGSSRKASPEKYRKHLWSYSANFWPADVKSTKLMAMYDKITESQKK

| SMILES | Percent Effect [1] | Percent Effect [2] | Percent Effect [3] | Percent Effect [4] | Percent Effect (Trypanosoma cruzi) | Percent Effect [5] | Percent Effect [6] | Percent Effect (Homo sapiens) | Percent Effect [7] | Percent Effect [8] | Percent Effect [9] |
| --- | --- | --- | --- | --- | --- | --- | --- | --- | --- | --- | --- |
| CC(C)(C)N1CC(C(=O)N2CCN(CCn3cccc3)CC2)CC1=O (stereo unspecified) | -6.81% | 10.7% | -6.2% | 27.1% | 4.97% | 22.4% | 12% | 5.12% | 4.92% | 8.64% | -4.28% |
| CC(C)c1nccn1-c1cccc(C2CCN(C)CC2)n1 | -4.43% | 9.46% | 4.91% | -4.03% | 4.54% | -5.8% | 14.2% | 0.127% | 1.07% | 6.49% | -24.6% |
| CCn1cnnc1C1CCN(C(=O)c2cnc3ccccc3n2)CC1 | -1.53% | 5.26% | 5.47% | 3.25% | 5.75% | -11.8% | 13.7% | -15.4% | 0% | 2.6% | 1.06% |
| Cc1ccc(N2CC3(COCCN(Cc4cccnc4)C3)OCC2=O)s1 (stereo unspecified) | -6.13% | 2.6% | 20.6% | -4.32% | -2.27% | 0.645% | 4.18% | 21.4% | -2.12% | -3.85% | -1.59% |
| COC(=O)CCc1c(C)nn(-c2nc(C)cc(=O)[nH]2)c1C | 2.99% | 15.6% | 14.8% | -8.75% | -3.06% | 0.645% | 4.87% | 25.4% | 7.41% | 11.5% | -5.54% |
| COc1ccc(C2CCCN2S(=O)(=O)N(C)CC(C)C)cc1 (stereo unspecified) | -1.74% | -6.94% | 6.36% | -0.345% | -2.62% | -3.97% | 5.61% | -1.6% | -5.26% | -10.3% | -2.11% |
| CN(C)C(=O)CO[C@@H]1CC[C@H]2[C@H]1OCCN2C(=O)C1CCOCC1 | -1.1% | 2.7% | -6.25% | -1.21% | -3.52% | 2.08% | 13.8% | 21% | 9.9% | 8.54% | 2.17% |
| COc1cccc(CN2CCC(c3cc(O)nc(C)n3)C2)c1 (stereo unspecified) | -3.18% | 12.2% | 6.93% | 3.66% | 2.37% | -3.02% | 11.7% | 29.9% | 6.45% | 14.3% | -5.62% |
| Cc1cc(C(=O)N2CCN(C(=O)Cc3ccccn3)CC2)c(C)s1 | -3.63% | 6.33% | 1.98% | -0.00439% | -1.54% | -11% | 4.8% | -10.2% | 7.29% | 7.59% | 5.75% |
| Cn1cc(CN2CCN(Cc3nccn3C)CC2)cn1 | 1.49% | 10.8% | 7.76% | -5.51% | -8.31% | -1.24% | 7.12% | 43.3% | 0% | 1.24% | -4.77% |
| Cc1cnc(N2CCn3cc(CNC(=O)CC4CC4)nc3C2)nc1 | -3.53% | -2.67% | 7.96% | -5.68% | -2.76% | 2.1% | -6.78% | 10.1% | -8.51% | -16.7% | -5.33% |
| CCC(C)(NCC(=O)Nc1ccccc1)c1nc(C)cs1 (stereo unspecified) | -2.41% | 2.7% | -4.26% | 30.5% | 2.05% | 18.6% | -0.772% | -24.9% | 1.07% | 6.17% | 2.11% |
| CCN(CC1CCOC1)C(=O)c1cccnc1N1CCOCC1 (stereo unspecified) | -2.22% | 5.26% | -1.45% | 12.7% | 6.07% | -1.8% | -1.95% | -1.93% | 4.43% | 6.17% | 2.96% |
| Cc1cnc2c(S(=O)(=O)NCC3CCS(=O)(=O)C3)cccc2c1 (stereo unspecified) | -3.39% | 21.1% | -0.0656% | -5% | 6.26% | 3.24% | 16.8% | 7.48% | 7.39% | 23.5% | -10.9% |
| CN1CCN(Cc2cccnc2)C2(CCN(c3ncc(F)cn3)C2)C1=O (stereo unspecified) | -4.27% | 5.2% | 2.79% | 8.1% | -0.885% | -13.8% | 2.33% | -4.32% | 4.3% | 8.64% | -0.489% |
| Cc1cc(C)nc(CCNC(=O)C(c2ccc(F)cc2)N(C)C)n1 (stereo unspecified) | 6.75% | 11% | 8.61% | 2.2% | -9.13% | -31.9% | 3% | 48.8% | 1.04% | 6.17% | -6.29% |
| CCS(=O)(=O)c1ccccc1N1CCC(NC(=O)NC2CCCC2)CC1 | -5.55% | 10.8% | 5.69% | 8.77% | 0.279% | -3.14% | -1.62% | 16% | 6.93% | 13.4% | -1.94% |
| Cc1noc(C)c1CNCC1CCCN1c1cccnn1 (stereo unspecified) | -6.8% | -5.2% | 5.72% | -3.1% | -4.02% | -3.16% | -2.83% | 6.36% | 1.91% | -2.35% | -1.61% |
| CN(C)C(=O)C1(CCCc2ccncc2)CCCN1 (stereo unspecified) | -1.15% | 23% | -1.94% | -4.7% | 0% | -3.48% | 26.1% | 4.91% | 5.38% | 14.3% | -22.2% |
| CCc1nc(CN2CCCC(NCc3ncc(C(C)(C)C)o3)C2)no1 (stereo unspecified) | -1.05% | 18.2% | 2.6% | -6.25% | 1.27% | 1.05% | 22.6% | -1.65% | 12.4% | 35.3% | -24.7% |
| CC(C)N1CCC(Cc2cncc(-c3ccccc3C(=O)O)n2)CC1 | -3.85% | 8% | 9.75% | 5.58% | -4.13% | 0.699% | 4.32% | 13.7% | 5.32% | 8.97% | -3.75% |
